Screening data as filed in PubChem.
Only some compounds are listed: those with a hit (about 2.4% of all), similar ones and a draw of the others.
AmpC inh no det: blocks E. coli AmpC beta-lactamase in absence of detergent; actives 1.8% (n = 71,000); Potency, µM (titrated, usually from 28.7 µM), for the others: at the top dose activity change, negative = inhibition; AmpC nitrocefin hydrolysis, absorbance 480 nm, no detergent; P00811; also: % of control where 0% means no effect
Target sequence (P00811 whole entry, looked up): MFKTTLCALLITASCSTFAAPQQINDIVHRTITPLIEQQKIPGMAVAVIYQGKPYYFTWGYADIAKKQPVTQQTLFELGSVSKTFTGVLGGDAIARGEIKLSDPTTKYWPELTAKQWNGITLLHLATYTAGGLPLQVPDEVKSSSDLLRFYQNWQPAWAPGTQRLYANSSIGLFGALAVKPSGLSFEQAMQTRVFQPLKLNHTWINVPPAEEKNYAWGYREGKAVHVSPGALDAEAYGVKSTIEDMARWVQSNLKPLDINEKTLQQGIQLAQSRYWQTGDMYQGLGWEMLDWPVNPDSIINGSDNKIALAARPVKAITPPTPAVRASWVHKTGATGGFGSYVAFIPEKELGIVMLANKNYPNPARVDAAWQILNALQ
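AmpC in 20 mM phosphate buffer pH 7.0 was preincubated 15 min at room temperature with compounds. Nitrocefin (800 uM stock) was then added and hydrolysis followed at 480 nm every 20 s for 4 min.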
AmpC inh det: blocks E. coli AmpC beta-lactamase in presence of detergent; P00811; Potency, µM (highest dose often 28.7 µM), inactives show at the top dose activity change, negative = inhibition; actives 0.09% (n = 71,000); purified AmpC, nitrocefin hydrolysis with detergent; active = well fitted curve in the direction sought with a large enough effect; inconclusive = small, poorly fitted or top-dose-only effect; also: % is scaled to controls: 0 for no effect and ±100 for the full control effect
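E. coli AmpC (5.3 nM) in 20 mM phosphate pH 7.0 with 0.01% Triton X-100, preincubated 15 min RT with compound; nitrocefin (2 uL of 800 uM stock) hydrolysis followed by 480 nm absorbance every 20 s over 4 min.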
SmPrx2 inh: Schistosoma mansoni Prx2 inhibition; AID 448; actives 0.07% (n = 65,000); Potency, µM; S. mansoni Prx2 activity coupled to TGR/GSH (TGR is thioredoxin glutathione reductase), NADPH fluorescence loss, qHTS
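Enzyme mix: 100 uM NADPH, 25 nM TGR, 700 uM GSH, 50 nM Prx2 in 100 mM phosphate pH 7.4, 10 mM EDTA, 0.01% Tween-20. 15 min RT with compound; NADPH/GSH added, H2O2 starts reaction; NADPH fluorescence read 8 min.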
Anthrax LT inh: inhibitors of anthrax lethal toxin internalization; actives 0.67% (n = 70,000); AID 912; Cells, anthrax lethal toxin internalization, FRET ratio (460/530); Potency, µM (highest dose often 40 µM), for the others: top-dose activity change, negative = inhibition, actives largely listed as inhibitors; also: % is scaled to controls: 0 for no effect and ±100 for the full control effect; nearly all actives have a fitted effect of over 50% in size
Numbers without * were called inactive; ? = inconclusive; / = no result given; [ ] = remark or other dose. Unless noted, calls follow the shape of the full dose curve. Potency is read from the fitted curve at half-maximal effect.

SMILES | AmpC inh no det | AmpC inh det | SmPrx2 inh | Anthrax LT inh
N#Cc1c(N)oc(-c2ccc3c(c2)OCO3)c1-c1ccc2c(c1)OCO2 | 10µM* | -2% | >57 | 5%
COc1ccc(-n2c(=O)c(-c3ccccc3)nc3cnc(N4CCOCC4)nc32)cc1 | 6% | -2% | >57 | ?
O=c1cc(-c2ccc(Cl)cc2)[nH][nH]1 | -5% | -1% | >57 | 12%
COc1cccc(-c2nc(NCc3ccccc3)c3ccccc3n2)c1 | -5% | 8% | >57 | -33%
CCCC[C@@H]1C[C@H]1C(NC(=O)c1ccco1)c1ccc(-c2ccccc2)cc1 (stereo partly drawn) | 13µM*[single pt active] | -3% | >57 | -10%
O=C(Cn1c(=O)oc2cc(S(=O)(=O)N3CCCCCC3)ccc21)NC1CCCCC1 | 4µM*[single pt active] | 11% | >57 | -16%
COc1ccc(OCC(O)CN2CCCCC2)cc1 (stereo not drawn) | 4µM*[single pt active] | 11% | >57 | -9%
CCCS(=O)(=O)N1CCC(C(=O)N2CCN(Cc3ccccc3)CC2)CC1 | 28% | -3% | >57 | -9%
COC(=O)c1ccc(C)c(NC(=O)C2COc3ccccc3O2)c1 (stereo not drawn) | 10% | -2% | >57 | /
CSc1ccc(C2C(C#N)=C(N)Oc3c2ccc(=O)c2c(C)oc(C)c32)cc1 (stereo not drawn) | 10µM* | -4% | >57 | -29%
CCn1c2ccccc2c2cc(NC(=O)CSc3nnnn3-c3ccccc3)ccc21 | 10µM* | 1% | >57 | /
O[C@@H](COc1cccc2ccccc12)CN1CCOCC1 | 12%[5.75 µM] | -3%[5.75 µM] | >57 | ?
O=C(Nc1ccc(-c2noc(CCc3ccccc3)n2)cc1)c1cccnc1 | 98% | -3% | >57 | 10µM*
Fc1ccc(C(OCCN2CCN(CCCc3ccccc3)CC2)c2ccc(F)cc2)cc1 | 13% | -6% | >57 | ?
CC[C@H](CO)NC(=O)[C@@H]1C=C2c3cccc4c3c(cn4C)C[C@@H]2N(C)C1 | 13% | -1% | >57 | -2%
CCn1c2ccccc2c2cc(CN3CCN(C(=O)c4ccco4)CC3)ccc21 | 148% | -6% | / | ?
COC(=O)[C@H](NC(=O)c1cc(-c2ccccc2)nc2ccccc12)c1ccccc1 | 34% | -1% | >57 | 5µM*
CC(C)C(NS(=O)(=O)c1ccc2c(c1)oc(=O)n2C)C(=O)N1CCN(C2CCCCC2)CC1 (stereo not drawn) | 17% | 5% | >57 | 6%
N#Cc1nc(-c2cccc3ccccc23)oc1NCCN1CCOCC1 | 143% | -3% | >57 | ?
C[C@H](C(=O)c1ccccc1)[C@@H](c1ccccc1)N1CCOCC1 | 7%[5.75 µM] | -4%[5.75 µM] | >57 | -1%[8 µM]
Cc1cc(C)cc(NS(=O)(=O)c2ccc3[nH]cc(C(=O)NCc4ccco4)c(=O)c3c2)c1 | 13µM*[single pt active] | -2% | >57 | ?
CCOC(=O)C(C(C)=O)c1c(Br)c(O)c(O)c2c(C(=O)c3ccc(C)cc3)coc12 (stereo not drawn) | 6.3µM* | -3% | >57 | ?
Oc1cc(Cl)c(Cl)cc1Cl | -18% | 6% | / | ?
CC(=O)NC1=C(OS(=O)(=O)c2ccc(C)cc2)CN(C)C1=O | -2%[5.75 µM] | -2%[5.75 µM] | >57 | ?
Cc1noc(NC(=O)Nc2ccccc2F)c1C#N | 9%[5.75 µM] | -1%[5.75 µM] | >57 | 1%[8 µM]
SMILES | AmpC inh no det | AmpC inh det | SmPrx2 inh | Anthrax LT inh
O=C(Nc1cc(Cl)ccc1Cl)c1noc2c1CCCC2 | 4µM*[single pt active] | 11% | >57 | -16%
COc1ncc2nc(-c3cc(F)cc(F)c3)c(=O)n(CCc3ccccc3)c2n1 | -9% | 1% | >11 | ?
CCOc1ccc2nc(NC(=O)C3CCCN(S(=O)(=O)c4c(C)noc4C)C3)sc2c1 (stereo not drawn) | 4µM*[single pt active] | 10% | >57 | ?
CCn1c(SCC(=O)N2CCOCC2)nc(O)cc1=O | 4µM*[single pt active] | 13% | >57 | -5%
C=CCN1CCc2cccc3c2[C@@H]1Cc1ccc(O)c(O)c1-3 | -13% | 0% | >57 | ?
O=S(=O)(c1cccc2c(I)cccc12)N1CCCNCC1 | 42% | -3% | >26 | 3.2µM*
CC(=O)O[C@@H]1C[C@]2(C)[C@H](C[C@@H](O)[C@H]3[C@@]4(C)CC[C@@H](O)[C@@H](C)[C@@H]4CC[C@@]32C)/C1=C(\CCC=C(C)C)C(=O)O | 11% | -6% | >57 | 0%
O=C(NCCCN1CCOCC1)c1ccc(CS(=O)(=O)c2c(Cl)cccc2Cl)o1 | 3.2µM*[single pt active] | 18% | >57 | -12%
